A selection: hits, their analogues and other compounds. The true share with any hit is near 12%.
SARS PLP yeast: qHTS of Yeast-based Assay for SARS-CoV PLP | S. cerevisiae expressing SARS-CoV PLpro, growth rescue | Potency, µM (series often up to 32.9 µM), inactives show at the highest dose activity, positive = growth rescue, hits mostly activators | 0.19% of 330,000 active; further: potency means the concentration at half of the fitted maximal effect; 0% is about no effect; nearly all actives have a fitted effect of over 55% in size
NS1 function inh: qHTS Assay for Inhibitors of Influenza NS1 Protein Function; Potency, µM (highest dose often 46.1 µM), for the others: at the highest dose activity, positive = more growth; 0.4% of 270,000 active; AID 2326, 2010; further: potency means the concentration at half of the fitted maximal effect; actives are rising curves; nearly all actives have a fitted effect of over 50% in size
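Recovery from NS1-induced slow growth read by OD600 in budding yeast switched to galactose assay medium (pH 6.0, -URA) at 1:100 dilution. Compound 23 nl per well; the matching strain lacking NS1 serves as control.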
Shiga toxin inh: A qHTS for Small Molecule Inhibitors of Shiga Toxin; Vero cells, Shiga toxin protein synthesis inhibition reporter; inhibition, % at 38.7 µM; 9.2% of 290,000 active; in the data active means inhibition mostly above about 28%, no sharp cut-off; inactive means mostly below about 43%; further: 0% is about no effect
CHX counter: Cycloheximide Counterscreen for Small Molecule Inhibitors of Shiga Toxin | cell reporter, cycloheximide protein synthesis inhibition counterscreen | 12% of 300,000 active | max response, %; in the data active means max response mostly above about 13%, no sharp cut-off; inactive means mostly below about 14%; further: read at 38.3 µM for the half of the compounds with a filed dose; 0% is about no effect
Numbers without * were called inactive; ? = inconclusive; . = no result shown; + = active, no number. Unless noted, the call rests on the fitted dose curve.

SMILES	SARS PLP yeast	NS1 function inh	Shiga toxin inh	CHX counter
Cc1[nH]c2ccccc2c1-c1nc2ccccc2[nH]1	2.9%	-9.9%	56.4*	48.0*
Nc1c(C(=O)N2CCCCCC2)oc2ccccc12	-2.8%	2.8%	41.0	21.1*
CC(C(=O)N1CCc2ccccc2C1)N1C(=O)c2ccccc2C1=O (centres undefined)	0.5%	-0.4%	-11.1	-2.3
O=C(NC1CC1)c1cccc(Nc2ccc(-c3ccc4c(c3)OCCO4)nn2)c1	-3.3%	-14.7%	55.3*	30.9*
Cc1ccc(S(=O)(=O)N(CC(=O)Nc2cc(C)ccc2C)C(=O)N2CCN(C)CC2)cc1	-11.8%	.	.	.
COc1ccc(N/N=C(\C#N)C(=N)N2CCCCC2)cc1	-0.8%	-2.0%	68.1*	42.8*
COCC(=O)N1CCC(Oc2ccc(C(=O)NC(C)c3nc(C)sc3C)cc2)CC1 (centres undefined)	2.7%	-5.7%	-4.9	13.0
Cc1ccccc1C(=O)NCCSc1ccccc1	4.3%	-47.3%	93.4	32.1*
O=C(NNC1CC(=O)N(c2ccc(Br)cc2)C1=O)c1cccs1 (centres undefined)	-0.1%	-2.3%	34.7*	13.7
O=C(Nc1ncccc1Cl)C1COc2ccccc2O1 (centres undefined)	0.5%	17.4%	160.9*	52.8*
O=C(N/N=C/c1ccccc1[N+](=O)[O-])c1cccs1	-1.1%	-7.0%	88.5*	40.6*
COc1cccc(NC(=O)Nc2nccc(C)n2)c1	-1.8%	-2.8%	72.4*	38.2*
CC(C)c1cc(C(=O)NCCc2ccccc2)no1	0.2%	.	72.1*	46.9*
Cc1ccc(-c2nn(-c3ccccc3)cc2C(=O)Nc2ccc(C(=O)O)cc2)cc1	-1.0%	.	47.8*	21.1*
C=C(C)CN=C1NN=C(c2cc(C)n(-c3ccc(C)cc3)c2C)CS1	-6.2%	19.3%	-1.5	4.9
O=C(Nc1ccccc1)C(c1ccccc1)C1CCCC1 (centres undefined)	-16.1%	-12.2%	-10.0	-1.5
N#Cc1cc2c(nc1SCc1ccccc1)CCCCC2	-1.8%	-8.9%	56.5	8.8
N#Cc1cnn2cc(-c3ncc(C(F)(F)F)cc3Cl)cnc12	-0.8%	-0.9%	24.4	28.7*
COc1ccccc1-c1noc(-c2cccs2)n1	2.9%	3.6%	110.7*	44.0*
CCCCOc1cccc(C2/C(=C(\O)c3ccc4c(c3)OCCO4)C(=O)C(=O)N2CCN2CCOCC2)c1 (centres undefined)	0.1%	12.6%	2.3	-0.8
Cc1cccc(CSc2nnc(-c3ccco3)n2C)c1	-4.4%	-87.9%	41.7	21.6*
CCOC(=O)c1ccc(NC(=O)c2cc(C)nc3ccccc23)cc1	2.6%	?	.	-0.2
O=C(c1ccc2c(c1)OCCO2)N1CCCC(CNS(=O)(=O)c2cccs2)C1 (centres undefined)	0.8%	-4.9%	20.6	9.8
O=C1c2cccc3cccc(c23)C(=O)N1CC1CCN(CC(O)COc2ccc3ccccc3c2)CC1 (centres undefined)	-29.9%	-144.3%	128.2*	72.2*
Cn1c(=NC(=O)c2ccco2)sc2ccccc21	-0.9%	-43.0%	53.5*	31.8*
SMILES	SARS PLP yeast	NS1 function inh	Shiga toxin inh	CHX counter
Cc1ccc(O)c(C(=O)c2cnn(C(=O)Cc3csc(C)n3)c2)c1	-4.5%	-155.9%	84.4	-0.8
O=C(Nc1cc2c(cc1Br)OCCO2)c1cccs1	-10.1%	-51.6%	180.6*	42.5*
CN1CCN(c2ccc(S(=O)(=O)N3CCCCC3)cc2N)CC1	3.8%	.	.	.
O=C(Cn1cnc2c(cnn2-c2ccccc2)c1=O)NC1CCCC1	6.0%	-9.1%	9.2	8.4
CCOC(=O)c1cnc2c(C#N)cnn2c1N	-0.1%	.	2.4	-1.3
COc1nc(N)nc(N2CCOCC2)n1	0.2%	-2.4%	-18.7	-3.0
COc1cccc(NC(=O)N2CCN(c3cccc(C)c3)C(C)C2)c1 (centres undefined)	-13.7%	-31.4%	50.3*	33.6*
COC(=O)c1ccc(NC(=O)c2cc[n+]([O-])cc2)cc1	3.3%	15.8%	.	-1.8
CCCC(=O)c1cc2c(cc1NC(=O)c1cccs1)OCCO2	8.6%	-1.1%	-7.2	-4.5
Cc1ccc(C(=O)N/N=C\c2ccccc2[N+](=O)[O-])cn1	-1.4%	.	52.7	23.4*
O=C1c2ccccc2C(=O)N1CCCCc1cn(C[C@H]2CC[C@@H]([C@@H]3CC[C@H](Cn4cc(CCCCN5C(=O)c6ccccc6C5=O)nn4)O3)O2)nn1	-6.4%	.	.	.
CC(=O)NN1C(=O)c2ccccc2NC1c1ccc(N(C)C)cc1 (centres undefined)	-0.8%	-5.7%	45.3	23.5
Cn1ncc([N+](=O)[O-])c1C(=O)N/N=C/c1cccc([N+](=O)[O-])c1	0.2%	4.7%	19.0	9.7
COc1ccc(-c2cc(C(=O)N3CCCC3)no2)cc1	-4.5%	-25.2%	73.7*	25.0*
Cc1ccc(NC(=S)Nc2cccc(-c3n[nH]c(=S)o3)c2)cc1	-1.4%	9.4%	40.2*	32.4*
Fc1c(F)c(F)c(SCn2cc(Br)cn2)c(F)c1F	1.1%	.	.	.
Clc1ccc(-c2noc(CN3CCOCC3)n2)cc1	0.2%	3.9%	68.5*	56.6*
Cc1cccc(Cl)c1OCCCN1CCOCC1	-5.1%	-2.5%	48.9*	21.4*
Cc1cc(NC(=O)Cc2ccsc2)ccc1Br	-3.3%	-0.4%	68.8*	32.8*
Cn1cc(CNC(=O)Nc2ccc3c(c2)OCO3)cn1	7.2%	4.9%	26.7	14.8*
COc1ccc(CCNC(=O)C(=O)NCC2OCCN2S(=O)(=O)c2ccc(OC)c(OC)c2)cc1OC (centres undefined)	3.7%	-11.8%	15.7	-4.0
O=C(O)c1ccccc1SCc1csc(-c2ccccc2)n1	8.3%	5.2%	38.1	32.2*
CN(C(=O)c1ccc(COc2ccccc2Cl)o1)c1ccccc1	-3.1%	-10.7%	16.9	14.7
O=C(Nc1ccc(Cc2ccncc2)cc1)c1ccco1	0.3%	-14.1%	81.4*	24.0*
CN1CCN(C2=C(Cl)C(=O)N(CCc3ccccc3)C2=O)CC1	5.3%	-9.4%	39.8*	48.3*
SMILES	SARS PLP yeast	NS1 function inh	Shiga toxin inh	CHX counter
O=c1c(CN2CCN(c3ccccn3)CC2)coc2ccccc12	12.0%	11.7%	87.0*	66.3*
O=C(CCCc1ccccc1)Nc1ccc2c(c1)OCCO2	-0.5%	-4.5%	66.4*	35.6*
O=C(O)c1ccc(Nc2nc(-c3ccccc3)nc3ccccc23)cc1	1.7%	1.1%	26.6	20.4*
O=C(NC(=S)Nc1ccc(Oc2ccc(Cl)cc2)cc1)c1ccccc1	20.4%	14.1%	27.1	18.6*
Cc1c(C)c2ccc(OCC(=O)NCc3ccccn3)cc2oc1=O	6.3%	6.4%	-7.4	-6.1
CCn1c(O)c(/C=C2\C=Nc3ccccc32)sc1=Nc1ccc(C)cc1	2.7%	-5.2%	32.1	-2.2
O=C(CSc1nc2ccccc2o1)N/N=C/c1ccc(O)c(O)c1	0.3%	12.6%	31.1*	22.4*
COc1cc(/C=N/NC(=O)c2cc(C)oc2C)ccc1O	6.9%	.	27.9	8.6
Cc1c(CCO)c(=O)n(-c2ccccc2)n1S(=O)(=O)c1c(Cl)cc(Cl)cc1Cl	-27.0%	-55.0%	-10.7	-0.5
Cc1ccc(/C=C/C(=O)Nc2nnc(SCc3ccc(C#N)cc3)s2)o1	-26.9%	-1.5%	-9.7	-1.4

Screening data (PubChem)
